Test results published in PubChem BioAssay (EPA / NIEHS).
Inconclusive results are not listed. Calls of active or inactive are those of the source. How the source made its calls, unless noted: active means hit-call score of the fitted dose curve at least 0.9, where 1 is the maximum; inactive means score below 0.9.

What was measured:
[1] = molecular target: Paired box protein Pax-6 (Homo sapiens) (UniProt P26367); assay: ATG_Pax6_CIS: Attagene CIS-FACTORIAL HepG2 Assay for human Paired Box 6 (PAX6) (AID 2282956); conditions: HepG2 CIS-FACTORIAL PAX6 reporter transcription, RNA readout; actives raise or lower the signal
In short: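 Readout: reporter transcript fluorescence after RT-PCR and capillary electrophoresis. Cells: HepG2, transiently transfected with cis-regulated MRTUs. Exposure 24 h. Gain or loss of signal fitted bidirectionally relative to DMSO.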

[2] = ATG_PXRE_CIS: Attagene CIS-FACTORIAL HepG2 Assay for human Pregnane X Receptor Element (PXRE) (AID 2282957); conditions: HepG2 Attagene CIS-FACTORIAL PXRE reporter, mRNA; actives raise or lower the signal
In short: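 Bidirectional activity, baselined to DMSO, derived from reporter mRNA fluorescence (RT-PCR plus capillary electrophoresis) in HepG2 cells bearing cis-promoter reporter units, 24 h exposure.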

[3] = ATG_PPRE_CIS: Attagene CIS-FACTORIAL HepG2 Assay for human Peroxisome Proliferator-activated Response Element (PPRE) (AID 2282958); conditions: HepG2 PPRE cis-element reporter, Attagene transcription factor profiling; actives raise or lower the signal
In short: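 Read-out: fluorescent reporter mRNA fragments resolved by capillary electrophoresis after RT-PCR. HepG2 cells carried transiently transfected PPRE-driven cis reporter constructs and were dosed for 24 h; gain or loss of signal fitted relative to DMSO.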

[4] = ATG_RORE_CIS: Attagene CIS-FACTORIAL HepG2 Assay for human RAR-related Orphan Receptor Element (RORE) (AID 2282959); conditions: HepG2 Attagene cis-factorial RORE reporter, mRNA; actives raise or lower the signal
In short: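 Readout: fluorescent reporter mRNA by RT-PCR plus capillary electrophoresis, 24 h after dosing transfected HepG2 cells. Endogenous transcription factor activity on a cis promoter element is measured. Gain or loss of signal fitted against DMSO.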

[5] = ATG_Sox_CIS: Attagene CIS-FACTORIAL HepG2 Assay for human SRY-box transcription factor (SOX) (AID 2282960); conditions: HepG2 Attagene cis-factorial SOX reporter, mRNA; actives raise or lower the signal
In short: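 Read-out: fluorescent RT-PCR products of SOX1-linked reporter transcripts resolved by capillary electrophoresis, fitted bidirectionally against DMSO. Transiently transfected HepG2 cells, 24 h after chemical exposure, endogenous transcription factor activity.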

[6] = molecular target: Transcription factor Sp1 (Homo sapiens) (UniProt P08047); assay: ATG_Sp1_CIS: Attagene CIS-FACTORIAL HepG2 Assay for human Specificity Protein 1 (Sp1) (AID 2282961); conditions: HepG2 Sp1 cis-reporter transcription, actives raise or lower the signal
In short: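 Read-out: fluorescence of 6-FAM-labeled, HpaI-digested RT-PCR products separated by capillary electrophoresis. HepG2 cells carried transfected cis-element reporter units and were exposed to chemicals for 24 h; gain or loss of signal fitted relative to DMSO.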

[7] = ATG_SREBP_CIS: Attagene CIS-FACTORIAL HepG2 Assay for human Sterol Regulatory Element Binding (SREBP) (AID 2282962); conditions: HepG2 Attagene cis-factorial SREBP reporter, mRNA; actives raise or lower the signal
In short: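 Readout: fluorescent reporter-transcript peaks resolved by capillary electrophoresis after RT-PCR. Cells were human HepG2 carrying transfected cis-promoter reporter constructs, dosed for 24 h. Gain or loss of signal was fitted against DMSO controls.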

[8] = molecular target: Signal transducer and activator of transcription 3 (Homo sapiens) (UniProt P40763); assay: ATG_STAT3_CIS: Attagene CIS-FACTORIAL HepG2 Assay for human Signal Transducer and Activator of Transcription 3 (STAT3) (AID 2282963); conditions: HepG2, Attagene cis-factorial STAT3 reporter transcription; actives raise or lower the signal
In short: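 Uses human liver HepG2 transiently carrying cis-regulated reporter transcription units. Following 24 h dosing, reporter mRNA induction was detected by RT-PCR and capillary electrophoresis, analysed bidirectionally versus DMSO.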

[9] = ATG_TA_CIS: Attagene CIS-FACTORIAL HepG2 Assay for human TA Basal Promoter (AID 2282964); conditions: HepG2 Attagene CIS-factorial TA basal promoter reporter; actives raise or lower the signal
In short: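 Transfected HepG2, 24 h compound exposure; RNA → RT-PCR → FAM primer extension → HpaI cut → CE fluorescence. Gain/loss-of-signal fitted against DMSO negative control. Background-control readout.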

[10] = ATG_TAL_CIS: Attagene CIS-FACTORIAL HepG2 Assay for human TAL Basal Promoter (AID 2282966); conditions: HepG2 Attagene cis-factorial TAL promoter reporter; actives raise or lower the signal;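 further: background control endpoint measuring basal TAL promoter reporter mRNA not a specific factor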
In short: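 Human hepatoma HepG2 cells, transfected with promoter-regulated reporter units, were treated 24 h. Reporter transcript levels, measured through RT-PCR and capillary electrophoresis, were fitted for gain or loss relative to DMSO.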

[11] = ATG_TGFb_CIS: Attagene CIS-FACTORIAL HepG2 Assay for human Transforming Growth Factor (TGF) (AID 2282967); conditions: HepG2 Attagene CIS TGFb reporter, mRNA transcription; actives raise or lower the signal
In short: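 Readout: fluorescently labeled reporter cDNA fragments resolved by capillary electrophoresis after RT-PCR. Transfected HepG2 cells dosed for 24 h; endogenous TF activity at TGFB1-linked cis element; gain or loss fitted relative to DMSO.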

[12] = ATG_VDRE_CIS: Attagene CIS-FACTORIAL HepG2 Assay for human Vitamin D Receptor Element (VDRE) (AID 2282968); conditions: HepG2 VDRE cis-reporter transcription, actives raise or lower the signal
In short: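 Transfected HepG2 reporter cells, chemical treatment 24 h. RNA isolated, cDNA amplified with reporter-specific primers, products analysed by capillary electrophoresis. Endpoint fitted in both directions versus DMSO.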

[13] = molecular target: X-box-binding protein 1 (Homo sapiens) (UniProt P17861); assay: ATG_Xbp1_CIS: Attagene CIS-FACTORIAL HepG2 Assay for human X-box Binding Protein 1 (XBP1) (AID 2282972); conditions: HepG2 XBP1 cis-element reporter, Attagene multiplex; actives raise or lower the signal
In short: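 Read-out: fluorescent reporter mRNA fragments resolved by capillary electrophoresis after RT-PCR. Human HepG2 liver cells carried transfected cis-promoter reporter units and were exposed to chemicals for 24 hours. Gain or loss of signal fitted relative to DMSO baseline.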

[14] = ATG_M_19_TRANS: Attagene TRANS-FACTORIAL HepG2 Assay for M19 Transcription Factor (Internal Marker) (AID 2282974; active means hit-call score of the fitted dose curve at least 0.9, where 1 is the maximum); conditions: HepG2 Attagene TRANS-FACTORIAL M19 internal marker reporter
In short: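 24 h chemical exposure of transiently transfected HepG2 (MRTU library). RNA → oligo(dT) RT → PCR → 6-FAM labelling → HpaI cut → CE fluorescence. Positive-direction fit vs DMSO baseline; background internal-marker readout.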

[15] = ATG_GAL4_TRANS: Attagene TRANS-FACTORIAL HepG2 Assay for GAL4 (Internal Marker) (AID 2282976; active means hit-call score of the fitted dose curve at least 0.9, where 1 is the maximum); conditions: HepG2 Attagene TRANS GAL4 internal marker reporter
In short: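 Liver HepG2 line bearing multiplexed GAL4-UAS reporter constructs; 24 h chemical treatment. Transcripts were quantified as fluorescent fragments on capillary electrophoresis after RT-PCR and HpaI cut, with activity fitted upward from DMSO.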

[16] = ATG_TCF_b_cat_CIS: Attagene CIS-FACTORIAL HepG2 Assay for human T-Cell-Factor with beta-catenin (TCF/b-cat) (AID 2282965); conditions: HepG2 TCF/beta-catenin cis-reporter transcription, actives raise or lower the signal
In short: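 Using capillary electrophoresis as the read-out, labelled reporter cDNA fragments from transiently transfected HepG2 were sized and quantified. Exposure lasted 24 hours; activity in either direction was referenced to DMSO.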

[17] = molecular target: Estrogen receptor (Homo sapiens) (UniProt P03372); assay: ATG_ERa_TRANS: Attagene TRANS-FACTORIAL HepG2 Assay for human Estrogen Receptor alpha (ERa) (AID 2282970; active means hit-call score of the fitted dose curve at least 0.9, where 1 is the maximum); conditions: HepG2 Attagene TRANS ERa GAL4 reporter, mRNA
In short: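 Signal derives from fluorescence of labelled reporter PCR fragments separated by capillary electrophoresis. HepG2 cells transiently carrying multiple GAL4-UAS reporter units were treated 24 hours, and induction above DMSO baseline was fitted as activity.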

[18] = molecular target: Nuclear receptor subfamily 1 group I member 3 (Homo sapiens) (UniProt Q14994); assay: ATG_CAR_TRANS: Attagene TRANS-FACTORIAL HepG2 Assay for human Constitutive Androstane Receptor (CAR) (AID 2282969; active means hit-call score of the fitted dose curve at least 0.9, where 1 is the maximum;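 further: activators raise reporter mRNA above DMSO so AC50 marks induction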); conditions: HepG2 Attagene TRANS-FACTORIAL CAR reporter
In short: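 Steps: transient transfection of HepG2 with multiple GAL4-UAS reporter units; 24 h compound incubation; RNA isolation, RT-PCR, 6-FAM primer extension, HpaI digest; capillary electrophoresis. Gain-of-signal relative to DMSO negative control.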

[19] = molecular target: Steroid hormone receptor ERR1 (Homo sapiens) (UniProt P11474); assay: ATG_ERRa_TRANS: Attagene TRANS-FACTORIAL HepG2 Assay for human Estrogen-Related Receptor alpha (ERRa) (AID 2282971; active means hit-call score of the fitted dose curve at least 0.9, where 1 is the maximum); conditions: HepG2 Attagene TRANS reporter, ERRa transactivation
In short: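 Signal gain relative to DMSO for an ERRa-Gal4 chimeric receptor, read as reporter mRNA by RT-PCR/capillary electrophoresis. Human HepG2 liver cells, transient multiplex reporter transfection, 24 h chemical exposure.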

[20] = molecular target: Estrogen-related receptor gamma (Homo sapiens) (UniProt P62508); assay: ATG_ERRg_TRANS: Attagene TRANS-FACTORIAL HepG2 Assay for human Estrogen-Related Receptor gamma (ERRg) (AID 2282977; active means hit-call score of the fitted dose curve at least 0.9, where 1 is the maximum;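 further: hits increase reporter signal over DMSO so potencies reflect activators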); conditions: HepG2 Attagene TRANS reporter, ERRg transactivation
In short: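 Exogenous NR-Gal4 chimera activity was assessed in HepG2 cells bearing transfected GAL4-UAS reporters. After 24 h dosing, total RNA underwent RT-PCR, fluorescent primer extension and HpaI digestion before capillary electrophoresis, with gain of signal scored against DMSO.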

Measured: AC50

Chain of Estrogen-related receptor gamma (Homo sapiens) (P62508 whole entry, looked up, the tested form may be a part): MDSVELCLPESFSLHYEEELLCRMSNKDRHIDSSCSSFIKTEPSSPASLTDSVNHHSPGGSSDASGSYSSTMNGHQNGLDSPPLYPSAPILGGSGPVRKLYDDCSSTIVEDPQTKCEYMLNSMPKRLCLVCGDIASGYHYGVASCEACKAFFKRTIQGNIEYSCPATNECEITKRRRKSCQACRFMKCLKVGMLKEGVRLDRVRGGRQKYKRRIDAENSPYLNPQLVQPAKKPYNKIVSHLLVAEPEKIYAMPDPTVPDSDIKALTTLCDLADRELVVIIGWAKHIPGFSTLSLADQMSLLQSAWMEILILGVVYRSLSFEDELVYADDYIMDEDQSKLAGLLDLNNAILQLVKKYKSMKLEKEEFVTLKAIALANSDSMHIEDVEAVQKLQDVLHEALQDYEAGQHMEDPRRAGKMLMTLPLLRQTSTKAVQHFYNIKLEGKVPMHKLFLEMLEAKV
Chain of Steroid hormone receptor ERR1 (Homo sapiens) (P11474 whole entry, looked up, the tested form may be a part): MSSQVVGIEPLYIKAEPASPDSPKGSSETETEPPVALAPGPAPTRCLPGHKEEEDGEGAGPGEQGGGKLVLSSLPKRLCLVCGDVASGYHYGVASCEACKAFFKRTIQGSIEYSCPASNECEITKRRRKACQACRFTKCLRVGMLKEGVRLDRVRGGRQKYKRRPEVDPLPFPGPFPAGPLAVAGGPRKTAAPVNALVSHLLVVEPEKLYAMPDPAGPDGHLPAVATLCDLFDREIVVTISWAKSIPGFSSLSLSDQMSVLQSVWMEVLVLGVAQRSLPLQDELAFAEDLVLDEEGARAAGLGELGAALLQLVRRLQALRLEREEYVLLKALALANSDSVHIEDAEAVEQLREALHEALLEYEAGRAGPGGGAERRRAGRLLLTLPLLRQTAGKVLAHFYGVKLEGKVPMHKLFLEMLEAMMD
Chain of Paired box protein Pax-6 (Homo sapiens) (P26367 whole entry, looked up): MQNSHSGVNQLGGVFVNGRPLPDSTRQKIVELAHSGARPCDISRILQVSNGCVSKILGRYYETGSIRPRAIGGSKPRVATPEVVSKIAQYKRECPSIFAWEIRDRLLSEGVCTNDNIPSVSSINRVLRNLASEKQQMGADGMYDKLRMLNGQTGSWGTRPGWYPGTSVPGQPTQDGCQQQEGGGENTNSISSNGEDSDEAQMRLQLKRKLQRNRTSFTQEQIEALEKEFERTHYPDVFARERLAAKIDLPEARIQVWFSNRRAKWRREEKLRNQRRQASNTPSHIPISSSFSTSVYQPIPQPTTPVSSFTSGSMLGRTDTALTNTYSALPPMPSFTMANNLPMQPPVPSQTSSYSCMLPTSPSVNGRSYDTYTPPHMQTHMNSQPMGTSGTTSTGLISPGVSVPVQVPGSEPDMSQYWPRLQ
Chain of X-box-binding protein 1 (Homo sapiens) (P17861 whole entry, looked up, the tested form may be a part): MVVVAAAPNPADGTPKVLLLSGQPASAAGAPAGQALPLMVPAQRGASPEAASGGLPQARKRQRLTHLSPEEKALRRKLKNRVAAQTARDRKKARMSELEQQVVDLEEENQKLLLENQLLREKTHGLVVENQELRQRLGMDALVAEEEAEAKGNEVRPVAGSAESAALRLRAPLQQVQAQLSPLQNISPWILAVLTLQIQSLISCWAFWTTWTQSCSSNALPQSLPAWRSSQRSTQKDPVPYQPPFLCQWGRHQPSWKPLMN
Chain of Signal transducer and activator of transcription 3 (Homo sapiens) (P40763 whole entry, looked up): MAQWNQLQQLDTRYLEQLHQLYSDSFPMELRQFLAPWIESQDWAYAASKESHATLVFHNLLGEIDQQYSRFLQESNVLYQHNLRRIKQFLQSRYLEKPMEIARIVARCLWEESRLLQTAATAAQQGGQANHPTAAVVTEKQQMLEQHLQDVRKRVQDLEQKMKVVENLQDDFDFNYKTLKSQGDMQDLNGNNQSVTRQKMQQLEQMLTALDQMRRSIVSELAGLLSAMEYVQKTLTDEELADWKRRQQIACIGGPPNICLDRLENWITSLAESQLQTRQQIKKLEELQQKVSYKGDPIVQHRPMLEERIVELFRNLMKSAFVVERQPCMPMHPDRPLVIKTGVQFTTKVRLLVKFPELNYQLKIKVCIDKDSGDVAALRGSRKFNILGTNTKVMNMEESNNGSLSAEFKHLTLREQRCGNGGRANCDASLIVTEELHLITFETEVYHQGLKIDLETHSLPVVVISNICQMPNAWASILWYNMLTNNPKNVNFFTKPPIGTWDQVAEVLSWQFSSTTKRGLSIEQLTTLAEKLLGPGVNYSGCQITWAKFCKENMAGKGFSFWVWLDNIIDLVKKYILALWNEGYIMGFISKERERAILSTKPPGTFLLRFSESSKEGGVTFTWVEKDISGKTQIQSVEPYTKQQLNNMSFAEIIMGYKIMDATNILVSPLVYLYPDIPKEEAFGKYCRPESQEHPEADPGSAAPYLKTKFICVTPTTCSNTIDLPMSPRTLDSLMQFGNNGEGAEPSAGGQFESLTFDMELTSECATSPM
Chain of Transcription factor Sp1 (Homo sapiens) (P08047 whole entry, looked up): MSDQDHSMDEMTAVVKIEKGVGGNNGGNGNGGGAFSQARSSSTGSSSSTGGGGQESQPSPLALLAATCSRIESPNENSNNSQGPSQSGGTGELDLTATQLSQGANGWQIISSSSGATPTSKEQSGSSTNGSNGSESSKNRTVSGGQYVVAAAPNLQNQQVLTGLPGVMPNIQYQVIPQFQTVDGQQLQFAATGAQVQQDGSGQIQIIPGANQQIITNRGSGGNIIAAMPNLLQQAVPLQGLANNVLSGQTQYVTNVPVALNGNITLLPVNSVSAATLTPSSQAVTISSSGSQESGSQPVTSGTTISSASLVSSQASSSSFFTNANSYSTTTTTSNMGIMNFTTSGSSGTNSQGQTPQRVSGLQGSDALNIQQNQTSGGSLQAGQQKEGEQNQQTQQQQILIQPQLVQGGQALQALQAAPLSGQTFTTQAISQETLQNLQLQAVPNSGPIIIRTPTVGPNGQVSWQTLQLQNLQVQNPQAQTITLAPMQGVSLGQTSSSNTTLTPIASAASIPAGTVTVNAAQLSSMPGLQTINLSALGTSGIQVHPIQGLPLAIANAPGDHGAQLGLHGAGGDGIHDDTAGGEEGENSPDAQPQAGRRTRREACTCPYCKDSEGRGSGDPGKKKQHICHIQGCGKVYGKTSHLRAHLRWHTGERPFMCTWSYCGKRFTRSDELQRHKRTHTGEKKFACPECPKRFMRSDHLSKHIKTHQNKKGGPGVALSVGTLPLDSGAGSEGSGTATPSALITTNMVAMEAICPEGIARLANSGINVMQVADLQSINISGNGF
Chain of Estrogen receptor (Homo sapiens) (P03372 whole entry, looked up, the tested form may be a part): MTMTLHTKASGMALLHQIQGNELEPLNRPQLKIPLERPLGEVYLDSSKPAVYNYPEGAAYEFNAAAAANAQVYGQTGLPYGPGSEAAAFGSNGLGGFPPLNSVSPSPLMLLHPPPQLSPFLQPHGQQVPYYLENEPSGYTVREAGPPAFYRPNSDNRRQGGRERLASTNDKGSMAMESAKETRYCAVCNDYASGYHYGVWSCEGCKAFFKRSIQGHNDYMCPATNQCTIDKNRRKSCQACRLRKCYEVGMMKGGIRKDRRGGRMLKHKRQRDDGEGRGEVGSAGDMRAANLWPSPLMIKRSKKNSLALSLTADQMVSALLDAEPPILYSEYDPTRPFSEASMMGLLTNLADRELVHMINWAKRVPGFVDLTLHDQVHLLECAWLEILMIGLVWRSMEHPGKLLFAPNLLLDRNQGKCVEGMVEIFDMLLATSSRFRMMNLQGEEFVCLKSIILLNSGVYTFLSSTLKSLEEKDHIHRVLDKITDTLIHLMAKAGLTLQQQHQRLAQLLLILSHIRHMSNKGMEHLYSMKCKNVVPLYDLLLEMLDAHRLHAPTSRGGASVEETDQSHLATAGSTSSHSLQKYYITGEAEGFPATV
Chain of Nuclear receptor subfamily 1 group I member 3 (Homo sapiens) (Q14994 whole entry, looked up, the tested form may be a part): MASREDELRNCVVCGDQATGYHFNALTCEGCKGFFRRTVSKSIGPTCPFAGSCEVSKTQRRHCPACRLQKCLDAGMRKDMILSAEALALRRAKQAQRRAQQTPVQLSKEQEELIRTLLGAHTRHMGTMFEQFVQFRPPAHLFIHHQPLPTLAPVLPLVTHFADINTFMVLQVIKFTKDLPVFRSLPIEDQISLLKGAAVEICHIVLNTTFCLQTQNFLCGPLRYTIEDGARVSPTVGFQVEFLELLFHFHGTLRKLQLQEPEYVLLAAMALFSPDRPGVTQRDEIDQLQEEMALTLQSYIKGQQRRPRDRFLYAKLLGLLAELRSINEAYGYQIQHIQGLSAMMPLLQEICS

CC(=O)CC(N)=O
active: [2] 0.0836 µM
not listed: [16] | [17] | [18] | [19] | [20]
inactive: all other assays above

COCCOCCOCCOCCOC
not listed: [9] | [13] | [14] | [17] | [18] | [19] | [20]
inactive: all other assays above

CC(=O)OCC(=O)[C@@]12N=C(C)O[C@@H]1C[C@H]1[C@@H]3CCC4=CC(=O)C=C[C@]4(C)[C@H]3[C@@H](O)C[C@@]12C
active: [2] 17.6 µM | [12] 25 µM
not listed: [8] | [14] | [18] | [19] | [20]
inactive: all other assays above

O=C(O)CCCC[C@@H]1SC[C@@H]2NC(=O)N[C@@H]21
not listed: [8] | [15]
inactive: all other assays above

O=C(Nc1ccccc1)c1ccccc1O
active: [2] 27.4 µM | [3] 100 µM | [17] 27.2 µM | [13] 44.4 µM
not listed: [12] | [14] | [15] | [16] | [18]
inactive: all other assays above

O=C(OCC1CCC2OC2C1)C1CCC2OC2C1 (configuration not stated)
not listed: [8] | [13] | [14] | [15] | [17] | [19] | [20]
inactive: all other assays above

COc1cc(C)ccc1C(C)C
not listed: [16] | [18] | [19]
inactive: all other assays above

OC1CCCC1
active: [2] 48.8 µM
not listed: [8] | [14] | [16] | [17] | [18]
inactive: all other assays above

CCCCCC(C)O (configuration not stated)
not listed: [9] | [14] | [18] | [19] | [20]
inactive: all other assays above

Nc1ccc(Cl)cc1Cl
not listed: [8] | [12] | [14] | [15] | [17] | [18] | [19]
inactive: all other assays above

CCCCNc1ccc(NCCCC)c2c1C(=O)c1ccccc1C2=O
active: [2] 0.886 µM
not listed: [15] | [16] | [18] | [19] | [20]
inactive: all other assays above

Cc1cc(C)c(C)cc1C
not listed: [8] | [13] | [15] | [18] | [19] | [20]
inactive: all other assays above

c1ccc(CNCc2ccccc2)cc1
active: [2] 36 µM
not listed: [9] | [14] | [16] | [18] | [19] | [20]
inactive: all other assays above
